Experimental data: the supplement of paper PMC6555819

Experiments:
Assay in all cases: PBM binding z-score (relative to random genomic background probes); higher = stronger binding; sequences stand for … in GC…GCGATTGACAGCGTAGAATGAAGG
[1] = test system: PPARg:RXRa DBDmut IVT, anti-RXR (DBD mutation: RXRa K156A/R161A, NR concentration 270 nM, RXRa partner concentration 90 nM)
Summary of the method: (§1)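 Scanned fluorescence from custom Agilent 4×180K protein-binding microarrays was regression-normalized. Binding z-scores use random background probes as reference. Ligand-free nuclear receptor dimers were incubated on the arrays for 1 h and detected with antibodies against each partner (one per run).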

[2] = test system: PPARg:RXRa IVT, anti-PPARg (NR concentration 270 nM, RXRa partner concentration 90 nM)
Summary of the method: as §1

[3] = test system: PPARg DBDmut:RXRa IVT, anti-PPARg (DBD mutation: PPARg1 K132A/R137A, NR concentration 270 nM, RXRa partner concentration 90 nM)
Summary of the method: as §1

[4] = test system: PPARg DBDmut IVT, anti-PPARg (DBD mutation: PPARg1 K132A/R137A, NR concentration 270 nM)
Summary of the method: as §1

[5] = test system: PPARg homodimer (NR concentration 180 nM)
Summary of the method: as §1

[6] = test system: PXR:RXRa (NR concentration 270 nM, RXRa partner concentration 90 nM)
Summary of the method: as §1

[7] = test system: PXR homodimer (NR concentration 270 nM)
Summary of the method: as §1

[8] = test system: RARa:RXR (NR concentration 270 nM, RXRa partner concentration 90 nM)
Summary of the method: as §1

[9] = test system: RARa homodimer (NR concentration 270 nM)
Summary of the method: as §1

[10] = test system: RARb:RXRa (NR concentration 270 nM, RXRa partner concentration 90 nM)
Summary of the method: as §1

Sequence	PBM binding z-score [1]	PBM binding z-score [2]	PBM binding z-score [3]	PBM binding z-score [4]	PBM binding z-score [5]	PBM binding z-score [6]	PBM binding z-score [7]	PBM binding z-score [8]	PBM binding z-score [9]	PBM binding z-score [10]
TAGCCTAGGTCATTCAGGGGCCGGTATAGAAAGC	1.8	2.62	0.426	-0.644	1.79	2.11	-0.0709	3.04	-0.178	3.79
TAGCCTTGGTCATTCAGGGGCCAGTATAGAAAGC	-0.687	0.278	-0.367	-0.339	-0.308	0.0515	-0.437	0.596	-0.818	1.44
AGAATGAGGTTTAGATCAGGGAAACAGAATACAT	-0.558	-0.176	0.757	0.896	-0.0172	-0.27	-0.0808	-0.0668	0.721	-0.105
ATATGTAGTTTAGCTGGGGTCATTCAGACTAGGC	1.04	1.41	1.71	2.11	1.95	5.98	3.93	5.81	1.36	2.74
ACAGACAGGTGATGAAGGTATCTCAGGCTATCAT	-0.101	0.167	-0.0054	-0.542	0.117	-0.369	0.175	-0.241	-0.481	0.0103
GCAGACAGGTGAAACGCAGGTAGCTCAGGGTGGC	1.07	0.347	-0.762	-0.471	-0.599	-0.573	-0.785	-0.358	-0.976	0.536
GCGACTGGGGCATCAGCAGGTTGCCATAACTTAA	3.45	2.85	0.246	-0.846	-0.258	-0.58	-0.422	-0.453	-0.648	0.207
ACAGACAGGTGAAGAAGGTAACTCAGGCTATCAT	0.468	0.733	0.175	0.429	0.495	0.0318	0.0524	0.274	0.349	0.709
GTACCAAGGTGAATAGGTCGTTGTTGAGTAGGCG	1.9	2.74	0.246	-0.308	1.31	0.708	-0.604	1.5	0.154	1.91
TGAATGAGGTTAATGATCAGGGAACGTGGCGTCG	2.04	1.98	1.1	0.18	0.483	0.561	0.0582	0.918	0.17	1.52
ATCTCTAGTTAAGACTCAGTTCAGTGAAGAACGC	0.356	0.194	1.65	1.35	1.07	1.23	2.02	0.831	1.93	0.235
AGAATGAGGTTATACGTAAATCAGGGAAGAAAGT	3.33	2.28	0.904	1.57	0.789	1.18	0.834	1.77	0.337	1.59
GCTAGCAGGCCATTTGGGTCACTCACTGACGGGC	2.26	2.51	-1.21	-1.1	0.122	0.354	-0.0107	0.762	-0.483	1.45
AGAACGAGGGCACGCTGTGTTGATAGCAGAGTAG	4.43	3.96	0.394	-0.216	-0.372	0.28	-0.446	0.799	-0.803	2.39
TCTGCTAGGTCAACGATGGTCTGCTAATCTGCTA	3.96	3.88	0.46	1.25	0.811	0.995	-0.719	2	-0.907	3.83
TGAATGAGGTTATTAGATCAGGGAACGTTGCAAA	2.05	2.98	1.48	0.859	0.948	0.902	0.241	1.43	0.496	1.24
CCGACTGGGGCAAGGTTACCAGAACGCACAGCCA	2.21	3.49	-0.808	-1.44	0.502	0.259	0.151	0.58	-0.644	1.63
TCGAGTACGTTAGTCGGGGCATTCAGCCAACATA	0.607	-0.44	-0.411	-0.712	-0.34	-0.0967	-0.478	-0.134	-0.667	0.019
AGGACGAGGGCAATGAGTTGATAGCACGGGTGGC	1.76	1.02	0.439	0.19	0.218	1.55	4.82	0.678	-0.00105	2.12
ACAGACAGGTGAGTGAAGGTAAGTCAGCTGGACG	0.544	0.594	-0.101	-0.745	-0.0235	-0.37	-0.45	0.0462	-0.141	0.623
TCTTGTAAATCAAGCAGGTTAAGAAAGCCTGAGT	1.54	-0.000502	-0.116	0.31	-0.337	0.678	0.119	0.64	0.0275	0.495
GGACCGAGGGCATTCGAGTTGATAGCATGGCGAT	0.308	0.267	-0.812	-0.98	-0.223	4.17	1.3	0.835	-0.77	1.88
AAGACAGGGTCATCGTAGGCCAGAGTACGCACAG	1.48	2.99	0.884	0.174	1.25	4.95	0.0301	4.92	0.453	4.23
CGTCCAAGGTAAAGGTCAGTGAAAGAGACTCGAA	1.42	3.27	-0.427	-0.748	1.81	3.05	0.298	3.83	1.38	4.61

Sequence	PBM binding z-score [1]	PBM binding z-score [2]	PBM binding z-score [3]	PBM binding z-score [4]	PBM binding z-score [5]	PBM binding z-score [6]	PBM binding z-score [7]	PBM binding z-score [8]	PBM binding z-score [9]	PBM binding z-score [10]
GGAACGAGGGCATTCGAGTTGAGAGCATGGCGAT	3.26	2.42	-0.0251	-0.828	-0.126	3.24	0.951	0.847	-0.731	1.99
CGAACTAGGACAGAACAGGACAGTGAAGGATGAT	3.37	2.51	0.329	1	-0.301	-0.366	-0.302	-0.649	0.312	0.117
AGAATGAGGGTACCAAAGATCAGGGAAACGCTTG	1.95	1.35	0.283	0.511	-0.237	-0.107	0.0728	0.253	0.0319	0.552
ACAGACAGGTGAGTGAAGGGAACTCAGCTGGACG	0.124	0.352	-0.265	-0.714	-0.397	-0.572	-0.37	-0.456	-0.307	0.438
TCTAGCCGGCCAGAGGGTCACTCAAGAGGTACGG	0.224	-0.0177	-0.893	-1.23	0.24	1.48	-0.354	2.24	-0.43	2.08
CCTAGCAGGCCAGGGTCATTCAAGCATTTCGCTT	0.315	0.694	-0.751	-1.91	1.59	3.11	-0.0887	3.29	-0.222	2.57
TCCTGTAGATCAAGCAGGTTAAGAAAGCCTGAGT	1.36	-0.00456	0.0504	-0.299	-0.486	0.372	0.0191	0.301	-0.136	0.0343
CGTCCAAGGTCAAAGGCCAGTGAAGAGATGACGG	3.42	4.02	0.425	0.106	3.37	4.39	0.655	5.25	0.426	5.29
TCGAGTTGGTTAGGGGCATTCAGAATGGCGTCGA	0.816	-0.123	-0.765	-0.477	0.182	1.14	2.82	0.232	0.104	0.514
CCTTACGGGTCAAGGCTATAGCACGGGTGGTACG	1.68	3.1	-0.373	-0.381	1.08	2.58	-0.208	3.68	0.855	3.98
TCTAGTTGGTGAAAGGTCACACACTCGAAATGCG	2.69	5.86	2.76	2.05	7.7	5.97	2.06	7.3	4.58	4.79
AGAATAAGGTTACCAAAGATCAGGGAAACGCTTG	2.55	2.26	1.2	1.13	0.8	1.03	0.338	1.61	0.942	2.57
AGAATGAGGGCACGCTGAGTTGATAGCAGAGTAG	5.59	4.73	1.66	0.551	0.535	1.48	0.452	1.18	-0.371	2.62
CCTACTGGGACATCAGGTCATTGATATCAACGTT	4.19	4.32	0.344	0.76	1.84	1.82	1.56	2.04	0.755	1.99
ATCTCTAGGTAAGACTTAGTTCAGTGAAGAACGC	1.88	1.57	0.722	0.771	1.4	0.684	0.67	0.614	1.01	0.573
ATATGTAGGTTACATACGGGTCATTCAGGCTATG	7.45	7.06	2.47	2.75	1.74	3.1	0.979	3.65	0.636	2.33
CTTTACGGGTCACGAGGTTATAGCACGACGAGCG	5.55	6.46	1.86	2.29	2.93	4.96	0.279	6.19	0.513	4.81
CCGACTAGGGCAAAGGTTACCATACTCAGTACGA	5.49	6.42	0.866	0.896	2.04	2.23	-0.079	3.59	0.449	2.85
ATCTCTAGGTAACCAAGTGCAGTGAATGCCGAAC	3.33	2.57	1.12	0.604	-0.00797	0.128	0.228	0.0514	-0.0338	0.281
ATCTCTAGGTAACCAAGTTCGGTGAATGCCGAAC	3.09	2.93	1.06	1.09	0.509	0.501	0.469	0.415	0.268	0.571
AGAATAAGGTTATTAAGATCAGGGAATTGCGGTC	2.24	1.81	1.52	0.812	1.04	1.13	0.666	1.49	1.34	1.72
CGTCAAAGTTCAGGGTAACGTAACAGAAAGCAGC	0.483	1.35	0.319	0.192	2.87	2.66	1.67	2.17	1.09	4.33
ATATGAAGGTTAAGGGTCATTCAGGTTGGTTCGC	2.29	4.44	1.32	1.46	3.39	5.84	2.27	6.97	1.13	4.19
CCTTCTGGGCCAAAAAGGTCATTGATGCCGATAA	3.91	3.68	-0.102	-0.685	3.67	4.74	4.12	5.1	1.14	3.83
